Bioassay records as filed in PubChem.
Most compounds without a hit are left out; they make up all but 0.47% or so of the library.
AID inhibitor: inhibitors of human activation induced cytidine deaminase | AID 1347428 | hit rate 0.32% among 91,000 | Q9GZX7 | AID deamination FRET fluorescence, UDG-coupled, 4 h | Potency, µM (doses to about 115 µM), usual class: inhibitors; note: nearly all actives have a fitted effect of over 25% in size
Target sequence (Q9GZX7 whole entry, looked up): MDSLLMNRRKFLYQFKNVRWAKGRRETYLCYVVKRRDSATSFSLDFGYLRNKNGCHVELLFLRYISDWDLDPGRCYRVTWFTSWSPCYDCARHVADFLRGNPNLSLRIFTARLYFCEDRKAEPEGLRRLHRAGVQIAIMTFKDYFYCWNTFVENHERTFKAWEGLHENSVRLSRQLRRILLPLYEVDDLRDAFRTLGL
UDG counterscr: counter-screen for AID inhibitors: uracil-DNA glycosylase inhibition | FRET deamination/UDG coupled assay, UDG read, 4 h | Potency, µM (series often up to 115 µM), for inactives: at the top dose activity change, negative = inhibition, hits mostly inhibitors | hit rate 0.14% among 91,000 | AID 1347430; note: nearly all actives have a fitted effect of over 65% in size
Active calls of the source: *; i = inactive; ? = inconclusive. Calls come from the whole dose curve; as a rule, active = well fitted curve in the direction sought with a large enough effect; inconclusive = small, poorly fitted or top-dose-only effect, or another doubt; inactive = no such curve, though single readings can be large; an effect the other way counts as inactive or inconclusive. % is set by controls: 0 for no effect and ±100 for the full control effect; potency is the fitted concentration of half-maximal effect.

SMILES	AID inhibitor	UDG counterscr
Cc1cc(C)c(NC(=O)c2cn(Cc3ccccc3)nn2)c(C)c1	i	-8%
COCCNC(=O)NC(=O)CCl	i	4%
CN(N=O)c1ccc(O)c(O)c1	25µM*	-7%
O=C(COC(=O)C(O)(c1ccccc1)c1ccccc1)c1c[nH]c2ccccc12	i	8%
NCC(O)c1cc(O)c(O)cc1F (stereo unspecified)	50µM*	-4%
C[C@@H]1[C@@H]2Cc3ccc(O)cc3[C@@]1(C)CCN2CC1CC1	i	0%
N[C@@H](CCl)C(=O)O	i	-4%
COc1ccc(OC)c(C(c2c(O)c3ccccc3oc2=O)c2c(C)n(C)n(-c3ccccc3)c2=O)c1 (stereo unspecified)	i	-3%
CN1CC2(C)CNCC(C)(C1)C2O (stereo unspecified)	i	-1%
CCOc1cc(CN2CCN(C(=O)COc3ccc4ccccc4c3)CC2)ccc1OC	i	8%
O=c1oc2ccccc2c(O)c1C(c1cccc(O)c1)c1c(O)c2ccccc2oc1=O	50µM*	-3%
Cc1ccc(-n2c(/C=C\c3ccc(F)cc3)nc3ccccc3c2=O)cc1Cl	?	89µM*
CCCC12CN3CC(C)(CN(C1)C3c1c(C)[nH]c(=O)[nH]c1=O)C2=O (stereo unspecified)	10µM*	-29%
CN(C)C(=O)Oc1ccc2cc(-c3ccccc3)c(=O)oc2c1	i	-4%
CCCCc1ccc2[nH]c(C)c(CCN)c2c1	i	6%
